Laboratory results published in ChEMBL document CHEMBL4513216, “Probing the Open Global Health Chemical Diversity Library for Multistage-Active Starting Points for Next-Generation Antimalarials” (ACS Infect Dis, 2020).
In all, about 68,000 compounds went through this assay and about 2,700 (4%) showed an effect of 50% or more. The sample holds strong results, similar compounds and a random draw of the others, so the mix is not that of the screen.

Tested on: Plasmodium berghei
Assay: Screen against P. berghei liver stage (PbLuc), transformed with Luciferase, at 2uM
Format: functional, HepG2
Conditions: tested at 2 uM

Structure (SMILES)	INHIBITION
Cc1cc(C(F)(F)F)nn1CCNC(=O)C(C)n1ccnc1C(C)C (configuration not stated)	-4.93%
CCc1nnc(Nc2cc(C)nc(C3CCN(c4ncccn4)C3)n2)s1 (configuration not stated)	-10.89%
CC(C)(C)n1ncc(NCCc2ccccc2C(F)(F)F)c(Cl)c1=O	-59.58%
CS(=O)(=O)N[C@@H]1CCN(Cc2nccs2)[C@H]1Cc1ccncc1	-11.68%
O=C(Nc1ccccc1)c1ccc2c(c1)C1(CCCCC1)CN2	-9.98%
CCS(=O)(=O)N1CCCC(c2ccnc(N(C)C)c2)C1 (configuration not stated)	59.91%
CCc1nc(CS(=O)(=O)Cc2noc(C3CC3)n2)cs1	-18.58%
CNc1nnc(CCn2nc(C)c(Br)c2C)s1	6.05%
O=C(NCc1ccco1)N1CCN(Cc2ccc3c(c2)CCO3)CC1	9.17%
O=C(NC(c1ccc(Cl)cc1)c1cccnc1)C1CC1 (configuration not stated)	-58.01%
COc1ccc(NC(=O)Cc2c(C)nn(C)c2C)cc1F	18.15%
CC(C)OCCOCc1cccc(NC(=O)NCCn2ccnc2)c1	3.85%
Cn1nc(C2CCN(CC(=O)NC3CC3)CC2)n(-c2ccccc2)c1=O	60.64%
Cc1cc(=O)n2ncnc2n1CC(O)c1ccccc1Cl (configuration not stated)	5.36%
O=C(CN1CCC(C(=O)c2cc(F)ccc2F)CC1)NC1CCCC1	-21.84%
COCC1CCN(c2ccnc3ccsc23)C1 (configuration not stated)	15.84%
CCc1cc(NC(=O)C2CCCN(C(=O)NCC(C)C)C2)[nH]n1 (configuration not stated)	6.62%
CC1CCCN(c2ccccc2OCC(=O)NC2CCOCC2)C1 (configuration not stated)	19.59%
Cc1ccc(Cl)cc1NC(=O)C1CSc2ncc(C)c(=O)n2C1 (configuration not stated)	61.06%
Cc1ccc(CN2CCOC3(CCCN(c4cccc(F)c4)C3)C2)o1 (configuration not stated)	22.15%
CN1C(=O)C2(CCNCC2)c2cc(F)ccc21	37.75%
Cn1cccc1CCC(=O)N1CCC2(CC1)c1ccccc1CC2O (configuration not stated)	-57.12%
COc1cc(C(=O)N(C)Cc2nccn2CC(F)(F)F)ccc1C	-5.68%

Structure (SMILES)	INHIBITION
Cc1ccc(-c2nnc(CN3CCOC(Cn4cccn4)C3)o2)cc1 (configuration not stated)	-47.05%
O=C(CCc1cc2n(n1)CCN(CCCn1cccc1)C2)N1CCCC1	5.1%
COc1cccc(Cn2cc(C3=CCN(CCO)CC3)cn2)c1	13.24%
O=C(C1CC1)N1CCC(O)(CN2CCN(c3ccccc3)CC2)C1 (configuration not stated)	0.64%
O=C1CCCN1CCCNCc1cc(O)c2cccc(Cl)c2n1	-15.85%
COC(=O)C1CCN(C(=O)Cn2ccc(-c3ccccc3)n2)CC1	-7.16%
CN1C(=O)c2ccc(C(=O)N(Cc3cnn(C)c3)C3CC3)cc2C1=O	21.14%
Cc1nc(CNC(=O)N(C)Cc2cnn(C)c2)cs1	29.19%
COc1cccc(CCC2CCCN(C(=O)c3ccc(OC)o3)C2)c1 (configuration not stated)	38.67%
COCCNC(=O)CN(C)C(C)c1nc(C)no1 (configuration not stated)	-4.01%
CC1(C)[C@@H]2CC=C(CN3CCCn4nc(CCC(=O)O)cc4C3)[C@H]1C2	6.88%
Cc1cc(F)ccc1NS(=O)(=O)c1cc2c(c(C(=O)O)c1)OCCO2	-1.02%
N#Cc1cccc(CN2CCn3cc(Cn4cccn4)nc3C2)c1	21.42%
CCn1cc(S(=O)(=O)NCC(OC)c2ccccc2)cn1 (configuration not stated)	58.12%
Cc1nccc(NCc2cc3n(n2)CCCN(C(=O)C2CCC2)C3)n1	55.7%
Cc1ccc(CN2C[C@H](N3CCOCC3)[C@@H]3OCCC[C@@H]32)o1	63.23%
Cc1noc(C)c1CNS(=O)(=O)N(C)Cc1ccccc1Br	-45.67%
CC(C)C(=O)N1CCN(Cc2cnn(C)c2)CC2(CC(=O)N(C)C2)C1 (configuration not stated)	-2.69%
COC(=O)C1CCCCN1C(=O)c1ccc(N(C)C)cc1F (configuration not stated)	36.67%
Cc1cc(N2CCCC2c2cc(Nc3cnccn3)nc(C)n2)ncn1 (configuration not stated)	43.23%
CN(CC(O)C1CC1)C(=O)Nc1ccc(F)c(-n2cccc2)c1 (configuration not stated)	42.76%
CC(C)CC(=O)NCC(O)c1c(F)cccc1F (configuration not stated)	14.96%
CN(Cc1ccc2nonc2c1)C(=O)CCc1cc2n(n1)CCCNC2	-3.87%

Structure (SMILES)	INHIBITION
Cc1noc(C)c1CN1CCn2cc(CNc3ccccn3)nc2C1	6.07%
Cc1cc(NCCNS(=O)(=O)c2cccc(Cl)c2)nc(C)n1	-42.54%
Cc1cnn(C2CN(CC(=O)NCCc3ccsc3)C2)c1	-21.39%
CCN1CC2(CC1=O)CN(Cc1ccco1)CCN(C(=O)C(C)C)C2 (configuration not stated)	-47.39%
Cn1cnnc1S(=O)(=O)C1CCN(C(=O)c2ccco2)CC1	31.78%
CC(Cn1cccn1)NC(=O)Nc1nccs1 (configuration not stated)	43.93%
CCNC(=O)C1CCN(Cc2csc(-c3ccc(C)o3)n2)CC1	50.12%
Cc1n[nH]c(C)c1CNC(=O)N(Cc1ccccc1)CC(C)(C)O	-16.94%
CCN(Cc1ccoc1)C(=O)C1CCN(C(=O)OC(C)(C)C)C1 (configuration not stated)	30.25%
O=C(c1ccncc1F)N1CC2CC1(C(=O)N1CCCC1)C2	33.14%
COc1cccc2c1OCC(CNC(=O)Cn1ccnc1C)C2 (configuration not stated)	50.32%
CCN1CCc2[nH]cnc2C12CCN(c1ccc(Cl)c(C(=O)O)n1)CC2	-3.87%
Cc1nc(=O)c(CC(=O)N2C[C@H]3CC[C@@H](C2)N(CC2CCC2)C3)c[nH]1	68.39%
CCC(CO)N(Cc1ccc(C(=O)O)cc1)Cc1ccsc1 (configuration not stated)	2.17%
O=C(NCCCN1CCOCC1)c1ccn(COc2ccc(F)cc2)n1	58.42%
Cc1nn(C)c(Cl)c1C1CCCN1C(=O)c1cnc[nH]1 (configuration not stated)	8.37%
CC1(C)[C@@H]2CC=C(CN3CCCn4nc(C(=O)NCCO)cc4C3)[C@H]1C2	53.17%
O=C(CC1COCCN1)N1CCC2(CCc3ccccc32)CC1 (configuration not stated)	50.32%
Cc1noc2nc(C3CCCN(Cc4cccnc4)C3)cc(C(F)F)c12 (configuration not stated)	39.06%
CCCn1ncc(C2CC(=O)NCc3nc4cc(C)ccn4c32)c1C (configuration not stated)	48.21%
CC[C@H]1CN2CC[C@H]1C[C@@H]2CNC(=O)c1ccco1	9.42%
CCN1CC2(CCN(CC3CCCO3)CC2)OC1=O (configuration not stated)	6.85%
O=C(O)c1ccc(CC2CCN(Cc3ccc(-c4cc[nH]n4)o3)C2)cc1 (configuration not stated)	16.93%

Structure (SMILES)	INHIBITION
CNC(=O)c1cc2c(nc1N(C)C)CCN(c1ncc(C)cn1)CC2	-37.2%
Cc1nc(C)c(CNC(=O)N2CCc3ccccc3C2CO)s1 (configuration not stated)	5.98%
CCN1CCC(CNCc2c[nH]nc2C(C)(C)C)C1 (configuration not stated)	37.68%
F[C@@H]1CN(Cc2cccnc2)C[C@@H]1OCc1nc2ccccc2[nH]1	20.41%
COc1ccccc1C1(CNC(=O)NCc2noc(C)n2)CC1	15.28%
CCc1nc(CN2CCN(C(=O)c3cc(C)nn3C)CC2)cs1	53.98%
CCn1cnnc1C1CCN(C(=O)c2cccc(OC)c2OC)CC1	66.2%
CN(C)C(=O)N1CCN(c2ccc3ccc(C(=O)NC4CC4)cn23)CC1	23.26%
Cc1ccc(-c2ncc(C(=O)N3CCCC(CCN)C3)c(O)n2)cc1 (configuration not stated)	41.07%
O=C(NCC1CCOC1)c1cc(-c2ccc(Cl)cc2)n[nH]1 (configuration not stated)	61.07%
Cc1ccccc1-c1cncc(C2CCN(Cc3cnn(C)c3)CC2)n1	18.22%
O=C1CC(c2ccncc2)C2(CCN(CC3CC3)CC2)N1 (configuration not stated)	22.2%
Cc1ccc(OCC(=O)N2CCOCC(O)(CN3CCCC3)C2)cc1C (configuration not stated)	5.47%
CCC(CC)c1cc(CNC(=O)N2CCC[C@@H]2CO)on1	-1.89%
Cc1c(F)cccc1S(=O)(=O)N(C)CC(C)O (configuration not stated)	52.38%
CCn1ccnc1CN1CCCN(C(=O)COC2CCCC2)CC1	57.81%
CCCN1CCN(C(=O)Cc2cccnc2)[C@H]2CS(=O)(=O)C[C@H]21	23.19%
COc1ccc(CN(C)C(=O)Cc2c(C)nn(C)c2C)cc1F	51.31%
Cc1cnc(C)c(N2CCCC(CO)(Cc3cccc(Cl)c3)C2)n1 (configuration not stated)	8.14%
Nc1nc(C2CCN(C(=O)c3cncs3)CC2)cs1	0.14%
Cn1c(-c2ccccc2Cl)nc2cc(C(=O)NCC3(CO)CC3)cnc21	58.53%
Cc1nc2c(C(=O)N[C@H]3C[C@H]4CN(C)CCN4C3)cccc2[nH]1	-51.5%
CC(c1cccc(F)c1)N1CCN(Cc2nccn2C)CC1 (configuration not stated)	0.46%

Structure (SMILES)	INHIBITION
Cc1ccc(CCN2CCC(N(C)Cc3noc(C4CC4)n3)C2)cc1 (configuration not stated)	54.85%
O=C(CC1CCCO1)NCc1ccc(Br)cc1F (configuration not stated)	-7.89%
COCC[C@]1(O)CCN(S(=O)(=O)c2ccc(C)cc2OC)C[C@H]1C	69.67%
CC(C)(C)CN1CCC[C@H]1c1nc(-c2cncnc2N)no1	-10.21%
CN(C)CCN1CCO[C@H]2CCN(C(=O)c3cccs3)CC[C@@H]21	33.11%
c1cnc(-c2cnc(N3CCSCC3)nc2C2CC2)cn1	-109.23%
CCc1ccc(S(=O)(=O)N2CCCn3ncnc32)s1	13.38%
Cn1c(CN2CCCCCC2)cc(=O)c(O)c1CN1CCCC1	29.19%
CO[C@H]1CN(C(=O)OC(C)(C)C)CC1NCc1ccco1 (some centres not stated)	32.73%
CN1CC2(CCN(CC3CC3)CC2)COc2ccccc2S1(=O)=O	-22.64%
O=C1N[C@@H]2CCN(C(=O)C3CC3)[C@@H]2C(=O)N1c1ccc(F)cc1	34.24%
COCCOCC(=O)Nc1ccc(C)cc1F	11.28%
COc1cc(C)c(CN2CCC3(CC2)[C@H](O)C[C@@H]3OCCN)cc1C	72.05%
CCC1CN(C(=O)c2cccc(O)c2)CCC(=O)N1Cc1ccccc1 (configuration not stated)	-0.23%
CCC(CNC(=O)c1nc(=O)[nH][nH]1)Oc1cccc(F)c1 (configuration not stated)	6.92%
CCc1cnc(NC2CCc3c(ccc(=O)n3C)C2)nc1 (configuration not stated)	-17.39%
Cc1nn(C)c(C)c1NC(=O)CN1CCCC1c1c(C)nn(C)c1C (configuration not stated)	23.42%
Cc1cc(C)c(CNC(=O)NCc2ccncc2)c(=O)[nH]1	26.76%
Cc1cnn(CC2CCCCN2CC(=O)Nc2nncs2)c1 (configuration not stated)	23.65%
CC(C)(C)c1cn(C2CCN(C(=O)c3cncnc3)CC2)nn1	40.83%
